# Reference: article PMC5540273 (PLoS ONE, 2017)
# Where two headings read alike, the source gives them in different places.
# Legend:
# Conditions in all cases: n = 1
# CDK4 = system: CDK4
# CDK5 = system: CDK5
# CDK7 = system: CDK7
# CDK8 = system: CDK8
# CDK9 = system: CDK9
# CDKL1 = system: CDKL1
# CDKL2 = system: CDKL2
# CDKL3 = system: CDKL3
# CDKL5 = system: CDKL5
# CHEK1 = system: CHEK1
# [1] = concentration: 1 μM, replicates: in singlicate
# 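Further: KINOMEscan kinase panel screen.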
Structure (SMILES),%Inh (CDK4; [1]) [%],%Inh (CDK5; [1]) [%],%Inh (CDK7; [1]) [%],%Inh (CDK8; [1]) [%],%Inh (CDK9; [1]) [%],%Inh (CDKL1; [1]) [%],%Inh (CDKL2; [1]) [%],%Inh (CDKL3; [1]) [%],%Inh (CDKL5; [1]) [%],%Inh (CHEK1; [1]) [%],%Inh (CDK4; 1 µM) [%],%Inh (CDK5; 1 µM) [%],%Inh (CDK7; 1 µM) [%],%Inh (CDK8; 1 µM) [%],%Inh (CDK9; 1 µM) [%],%Inh (CDKL1; 1 µM) [%],%Inh (CDKL2; 1 µM) [%],%Inh (CDKL3; 1 µM) [%],%Inh (CDKL5; 1 µM) [%],%Inh (CHEK1; 1 µM) [%]
COc1cc(Nc2nccc(N3CCC(NC(=O)Nc4cc(C)ccc4C)C3)n2)cc(OC)c1OC (centres unmarked) [GSK1379762],0,0,0,20,0,0,41,0,7,25,–,–,–,–,–,–,–,–,–,–
COC(=O)c1c(-c2ccccc2)c2cc(OC)ccc2c(=O)n1Cc1ccccc1,0,11,15,7,9,3,13,12,0,0,–,–,–,–,–,–,–,–,–,–
Cl.O=C(Nc1cccc(-c2nn3ncccc3c2-c2ccnc(Nc3cccnc3)n2)c1)c1c(F)cccc1F [GSK312879],0,0,0,0,0,1,19,0,0,12,–,–,–,–,–,–,–,–,–,–
Cc1cc(-c2ccc3c(c2)CC[C@@H](N[C@@H](C)c2ccccc2)C3)cnc1N.Cl [GW412617],26,4,0,14,0,0,18,0,0,14,–,–,–,–,–,–,–,–,–,–
Cc1cccc(-c2cc(Nc3ccncc3)c3ccccc3n2)n1 [GSK223675],0,0,0,0,4,0,5,0,1,0,–,–,–,–,–,–,–,–,–,–
Cc1cc(NCC(c2ccccc2)c2ccccc2)nc(NCc2ccc(C(F)(F)F)cc2)n1 [GW497681],0,0,0,28,0,0,12,0,0,0,–,–,–,–,–,–,–,–,–,–
CC(C)(C)c1ccc(C(=O)Nc2cn3cc(Cl)ccc3n2)cc1,0,18,0,7,0,19,0,0,0,0,–,–,–,–,–,–,–,–,–,–
O=C(Nc1n[nH]c2nc(-c3nccs3)c(Br)cc12)C1CC1 [SB-742251],44,0,12,25,0,24,92.3,0,0,0,–,–,–,–,–,–,–,–,–,–
Cn1ccc2ncnc(Oc3ccc(Nc4nc5ccccc5[nH]4)cc3)c21,0,0,0,6,0,18,0,11,0,0,–,–,–,–,–,–,–,–,–,–
CC(=O)Nc1nc2cnc(Nc3cc(NC(=O)c4cccc(CCC#N)c4)ccc3C)nc2s1,2,12,39,5,0,0,29,0,4,0,–,–,–,–,–,–,–,–,–,–
CN(C)CCN(C)C(=O)c1cc(-c2ccncc2)c(-c2ccc(Cl)c(O)c2)o1.Cl.Cl [SB-710397],0,0,0,37,0,0,20,0,2,9,–,–,–,–,–,–,–,–,–,–
Cc1ccccc1-n1cnc2c(N)ncnc21 [SKF-97510],0,0,0,0,0,14,0,39,0,5,–,–,–,–,–,–,–,–,–,–
Cc1c(O)cccc1Nc1ccnc2ccc(C(F)(F)F)cc12.Cl [GW466413],33,0,0,18,0,0,5,0,0,0,–,–,–,–,–,–,–,–,–,–
Cc1cccc(-c2nc(Nc3ccncc3)c3ccccc3n2)n1 [GW855857],0,0,0,65,0,47,10,0,0,0,–,–,–,–,–,–,–,–,–,–
Cc1nnc(-c2ccc3occ(-c4ccc(S(C)=O)cc4)c3c2)[nH]1 (centres unmarked),0,0,0,0,0,0,0,0,12,0,–,–,–,–,–,–,–,–,–,–
CCCc1ccc(S(=O)(=O)NC2CCN(c3ccnc(Nc4ccc(F)cc4)n3)C2)cc1 (centres unmarked) [GSK1379715],0,0,0,0,0,13,38,0,0,6,–,–,–,–,–,–,–,–,–,–
COc1cc2ncn(-c3cc(OCC4CCCO4)c(C(N)=O)s3)c2cc1OC (centres unmarked) [GSK204607],13,0,4,32,0,11,1,0,0,0,–,–,–,–,–,–,–,–,–,–
Fc1cc(Cl)ccc1Nc1ccnc2cc(I)ccc12 [GW551191],23,0,0,7,0,0,21,0,3,0,–,–,–,–,–,–,–,–,–,–

Structure (SMILES),%Inh (CDK4; [1]) [%],%Inh (CDK5; [1]) [%],%Inh (CDK7; [1]) [%],%Inh (CDK8; [1]) [%],%Inh (CDK9; [1]) [%],%Inh (CDKL1; [1]) [%],%Inh (CDKL2; [1]) [%],%Inh (CDKL3; [1]) [%],%Inh (CDKL5; [1]) [%],%Inh (CHEK1; [1]) [%],%Inh (CDK4; 1 µM) [%],%Inh (CDK5; 1 µM) [%],%Inh (CDK7; 1 µM) [%],%Inh (CDK8; 1 µM) [%],%Inh (CDK9; 1 µM) [%],%Inh (CDKL1; 1 µM) [%],%Inh (CDKL2; 1 µM) [%],%Inh (CDKL3; 1 µM) [%],%Inh (CDKL5; 1 µM) [%],%Inh (CHEK1; 1 µM) [%]
O=c1cc(N2CCOCC2)nc2n(Cc3cccc(Cl)c3Cl)ccn12 [GSK2286295],0,0,0,0,14,0,7,0,2,0,–,–,–,–,–,–,–,–,–,–
Cc1c(Cn2ccn3c(=O)cc(N4CCOCC4)nc23)cccc1C(F)(F)F [GSK2289044],4,0,0,0,0,3,10,0,16,0,–,–,–,–,–,–,–,–,–,–
Cl.Oc1ccc(-c2nc(-c3ccccc3)[nH]c2-c2ccncc2)cc1 [SB-428218],0,0,0,0,0,0,32,0,0,0,–,–,–,–,–,–,–,–,–,–
COc1ccccc1CNC(=O)c1cc(C(=O)c2ccccc2C)c[nH]1 [GSK364507],0,9,0,5,0,10,16,0,0,0,–,–,–,–,–,–,–,–,–,–
CCn1c(-c2ccccn2)nc2cnccc21 [SB-736398],34,0,0,39,0,9,17,0,0,0,–,–,–,–,–,–,–,–,–,–
O=C(Nc1n[nH]c2nc(-c3nccs3)c(Br)cc12)C1CCCC1 [SB-742609],81,0,73,0,100,0,88,0,0,0,–,–,–,–,–,–,–,–,–,–
Cl.NC(=O)c1cccc(Nc2nccc(Nc3ccc(Oc4cccc(Cl)c4)c(Cl)c3)n2)c1 [GW659008],48,0,0,28,0,9,23,0,0,0,–,–,–,–,–,–,–,–,–,–
CC(C)(C)c1ccc(C(=O)Nc2cn3cc(-c4cccnc4)ccc3n2)cc1,0,3,35,6,12,39,6,20,0,25,–,–,–,–,–,–,–,–,–,–
NC(=O)c1nnc2ccccc2c1N,0,0,14,26,15,44,1,17,9,0,–,–,–,–,–,–,–,–,–,–
COc1cc2nccc(Nc3ccc(NC(=O)c4ccc(C)cc4)c(O)c3)c2cc1OC.Cl [GW440132],35,0,75,33,0,4,13,0,0,0,–,–,–,–,–,–,–,–,–,–
Cc1ccc(-c2cc(-c3c[nH]nc3-c3ccccn3)ccn2)cc1 [GW684088],43,0,9,52,5,0,28,0,0,12,–,–,–,–,–,–,–,–,–,–
COc1cc2ncnc(Nc3ccc4nc(-c5ccccc5)[nH]c4c3)c2cc1OC.Cl [GW282450],20,0,0,0,0,1,7,0,1,0,–,–,–,–,–,–,–,–,–,–
Cn1cncc1-c1ccc2ncnc(Nc3ccc(OCc4ccccc4)cc3)c2c1 [GW320571],0,3,0,29,0,0,19,0,0,15,–,–,–,–,–,–,–,–,–,–
O=C(Nc1ccc2c(c1)OCO2)NC1CCN(c2ccnc(Nc3ccc(F)cc3)n2)C1 (centres unmarked) [GSK1379724],0,0,0,33,0,0,49,0,3,0,–,–,–,–,–,–,–,–,–,–
Cc1ccc(NC(=O)Nc2cccc(C(F)(F)F)c2)cc1 [GSK955403],–,–,–,–,–,–,–,–,–,–,0,0,12,0,0,14,0,4,0,5
Clc1cc(Cl)cc(Nc2ccnc(Nc3cc(Cl)cc(Cl)c3)n2)c1 [GSK175726],11,0,5,0,13,11,32,0,0,0,–,–,–,–,–,–,–,–,–,–
Nc1nc(-c2nccs2)c(-c2ccnc3ccccc23)s1 [GW693542],15,0,0,14,0,0,26,0,4,5,–,–,–,–,–,–,–,–,–,–
